PLC-gamma1 inh = blocks human PLC-gamma1 enzyme activity | AID 720700 | P19174 | 370,000 tested, 0.84% active | inhibition, % at 12.2 µM | purified PLC-gamma1, fluorogenic substrate, fluorescence; in the data active means inhibition above about 9.5%
ADAM10 inh = ADAM10 inhibition, QFRET primary screen | O14672 | recombinant ADAM10, EDANS/DABCYL FRET peptide cleavage, 3 h | inhibition, % at 7 µM | 370,000 tested, 0.62% active;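 active means inhibition above a per-campaign cutoff equal to the mean of compounds falling between control-based bounds plus 3 SD, cut at about 20% in these data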;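 further: 0% = DMSO wells while the 100% control is not disclosed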
sPLA2-III inh = Blocks human group III sPLA2 activity; QFRET BODIPY PC-A2 liposome hydrolysis, fluorescence; inhibition, % at 12.2 µM; 370,000 tested, 0.56% active;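 active means inhibition above mean plus 3 SD of compounds lying within the high and low control bounds, cut at about 19% in these data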;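 further: 0% = median of test compound wells and 100% = no enzyme DMSO wells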
ADAM17 inh = ADAM17 inhibition, QFRET primary screen | P78536 | recombinant ADAM17, EDANS/DABCYL FRET peptide cleavage | inhibition, % at 6.95 µM | 370,000 tested, 0.83% active | AID 720648;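 active means inhibition above the mean of compounds lying between control limits plus 3 SD, set per campaign, cut at about 8.5% in these data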;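 further: 0% = DMSO-only wells as the low control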
proKLK7 act = activates the human kallikrein-7 zymogen; P49862; purified proKLK7, EDANS-DABCYL substrate fluorescence; 100% is mature enzyme control, 0% vehicle; 370,000 tested, 0.9% active; activation, % at 7 µM;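 active means activation above the mean of all tested compounds plus 3 SD, computed per campaign excluding outliers beyond control limits, cut at about 13% in these data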
Target sequence (P49862 whole entry, looked up): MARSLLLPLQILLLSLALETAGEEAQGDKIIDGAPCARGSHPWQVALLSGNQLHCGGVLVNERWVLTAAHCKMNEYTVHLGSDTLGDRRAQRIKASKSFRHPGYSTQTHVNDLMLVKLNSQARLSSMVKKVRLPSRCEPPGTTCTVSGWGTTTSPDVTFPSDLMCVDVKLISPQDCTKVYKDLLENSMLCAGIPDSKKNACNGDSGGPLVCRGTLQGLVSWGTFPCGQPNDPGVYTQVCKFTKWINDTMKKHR
PLCb3 inh = PLC-beta3 (human) inhibition, primary screen; Purified PLC-beta3, fluorogenic substrate, fluorescence; inhibition, % at 12.2 µM; 370,000 tested, 0.18% active; in the data active means inhibition above about 11%;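 further: 0% = median of compound wells on plate and 100% = full blocker control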
KLK7 act conf = proKLK7 activation, confirmation; shares compounds with proKLK7 act; 3,200 tested, 68% active; purified proKLK7, EDANS-DABCYL substrate fluorescence; scaled: vehicle 0, mature enzyme 100; activation, % at 7 µM;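 active means activation, as change over the incubation, above the mean of all tested compounds plus 3 SD, cut at about 13% in these data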
EDANS-DABCYL int = fluorescence interference counter-screen for KLK7 activators; shares compounds with proKLK7 act; activation, % at 7 µM; EDANS-DABCYL substrate fluorescence interference, no enzyme, 4 h; solvent 0%, active enzyme control 100%; 3,200 tested, 80% active;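 active means activation above the all-compound mean plus 3 SD, ignoring values outside control-based bounds, cut at about 4.8% in these data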;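 further: value is the 4 h activation minus the activation read at time zero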
EDANS interf = counter-screen for kallikrein-7 activators: EDANS-DABCYL interference, dose response | EDANS-DABCYL peptide fluorescence interference, no enzyme | shares compounds with proKLK7 act | EC50, µM | AID 720493 | 250 tested, 20% active;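 active means compounds that raise the fluorescence signal in this interference counterscreen, with EC50 at or below 10 µM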;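 further: intact quenched peptide substrate alone read at 355 nm excitation and 520 nm emission; signal is fluorescence gain from T0 to T4 after four hours at room temperature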
An asterisk follows results filed as active; i = inactive; · = no result shown; ! = repeats disagree. Most compounds without a hit are left out; they make up all but 3.4% or so of the library.

SMILES | PLC-gamma1 inh | ADAM10 inh | sPLA2-III inh | ADAM17 inh | proKLK7 act | PLCb3 inh | KLK7 act conf | EDANS-DABCYL int | others
CCn1cc(C2C(C(=O)Nc3cc(C)ccn3)=C(C)NC3=C2C(=O)CC(C)(C)C3)c(C)n1 (stereo not given) | -441 | i | 15 | -214 | 20* | -402 | 8 | 15*
O=C(Cc1cc(=O)[nH][nH]1)N/N=C/c1ccccc1C(F)(F)F | 1 | 5 | -7 | 3 | 0 | 0 | · | ·
COc1ccc(N=c2oc3cc(O)ccc3cc2C(=O)NCC2CCCO2)c(OC)c1 (stereo not given) | i | i | -1 | i | 20* | i | 13* | 17*
C[C@H]1CCCN1c1ccc2c(c1)OCCCN(C1CC1)S2(=O)=O | 0 | 2 | -7 | 0 | 0 | 1 | · | ·
CCOC(=O)C(=O)Cc1nc2ccccc2s1 | -38 | -102 | -10 | -28 | 13* | -62 | 4 | 5.3*
Cn1c(C(=O)N2CCc3ccccc3C2)cc2c(=O)n3ccccc3nc21 | i | i | -2 | i | 16* | i | -33 | -26
Cc1ccc(Cn2cc(CN(C)S(=O)(=O)c3ccccc3Br)nn2)cc1 | 1 | 2 | -3 | -1 | 1 | 1 | · | ·
CC1CC(NC(=O)c2cc3c(=O)n4ccccc4nc3n2C)CC(C)(C)C1 (stereo not given) | -429 | i | 0 | -203 | -84 | i | · | ·
CCN(CC)Cc1c(O)ccc2c(C)c(CC(=O)OC)c(=O)oc12 | i | i | 1 | i | 58* | i | 65* | 67*
O=C(Nc1nccs1)C1(C(=O)C2CC2)CC(c2ccccn2)=NO1 (stereo not given) | -8 | -7 | 0 | -2 | 0 | -6 | · | ·
C=CCN1C(=O)[C@@H](CC(=O)NCc2ccc(OC)c(OC)c2)[C@]2(C(=O)OC)CCCCC=C12 | -1 | -10 | 2 | -2 | 0 | 3 | · | ·
Cc1nc2sc(C(=O)c3ccccc3)c(N)c2c(C)c1C | -13 | -9 | 13 | 0 | 50* | -19 | -18 | 0
O=c1oc2c(O)cccc2cc1-c1nc2ccccc2[nH]1 | i | i | -47 | i | 46* | i | 75* | 67*
CC(=O)c1cc2c(cc1NS(=O)(=O)c1ccccc1Br)OCO2 | -4 | 7 | 4 | -4 | 41* | -13 | 15* | 5.3* | EDANS interf=>70
COC(=O)[C@]12C[C@H](CC(=O)N3CCCC3)C(=O)N(Cc3ccc(Cl)cc3Cl)C1=C[C@H](C(C)(C)C)O[C@@H]2C | 3 | 13 | 4 | 7 | 0 | 4 | · | ·
COC(=O)C1CN(Cc2cn(Cc3ccc(F)cc3)nn2)CCS(=O)(=O)N1Cc1ccc(C)cc1 (stereo not given) | 1 | 0 | -2 | -2 | 0 | -1 | · | ·
O=C(CCl)NC1CCCCN(Cc2ccc(OC(F)(F)F)cc2)C1=O (stereo not given) | -2 | -5 | -3 | -3 | 0 | 2 | · | ·
c1ccc(-c2cnnc(SCc3cn4cccnc4n3)n2)cc1 | 1 | -3 | 5 | -3 | 0 | -2 | · | ·
Cc1ccc(C(=O)NNC(=O)c2ccc(S(=O)(=O)N3CCCCC3)cc2)cc1 | 3 | -7 | -24 | -2 | 0 | -5 | · | ·
COc1ccc(-c2cc(C(=O)Nc3ccc(C(N)=O)cc3)c3ccccc3n2)cc1OC | -213 | -189 | -23 | -67 | 18* | -284 | -34 | -29
CN(Cc1ccccc1F)C(=O)Cn1c(-c2cncs2)nc2ccccc21 | -1 | -4 | -2 | -1 | 0 | 1 | · | ·
COC(=O)[C@]12C[C@H](CC(=O)NCCCCc3ccccc3)C(=O)N(Cc3ccc4c(c3)OCO4)C1=C[C@H](COCc1ccccc1)O[C@@H]2C | 2 | 11 | -22 | 3 | 1 | 0 | · | ·
CCN(CC)C(=O)[C@H]1C[C@H](CC(=O)NC(C)(C)C)C(=O)N2CCc3c([nH]c4cc(-c5ccco5)ccc34)[C@]12C | i | i | -7 | -123 | 109* | i | 57* | 65*
CCSc1nnc(-c2ccco2)n1C | 1 | -2 | -5 | 2 | 0 | 1 | · | ·
Cc1c(O)ccc2c(CN3CCN(CCO)CC3)cc(=O)oc12 | i | i | -2 | i | 66* | i | 68* | 69*
SMILES | PLC-gamma1 inh | ADAM10 inh | sPLA2-III inh | ADAM17 inh | proKLK7 act | PLCb3 inh | KLK7 act conf | EDANS-DABCYL int | others
C(=N\N1CCN(Cc2ccccc2)CC1)/c1cccnc1 | 4 | 1 | -8 | 1 | 0 | 5 | · | ·
O=C(OCCN1CCN(C2CN(Cc3cn(Cc4ccccc4Cl)nn3)S(=O)(=O)C2)CC1)c1cccs1 (stereo not given) | -1 | 0 | 2 | -3 | 1 | 1 | · | ·
Cc1cc2c(nc1C)CCCN2Cc1ccccn1 | -97 | -148 | 0 | -39 | 15* | -125 | -4 | -7
CCNC(=S)Nc1ccc2c(c1)c(=O)n(C)n2Cc1cccc(C(F)(F)F)c1 | i | i | -5 | i | 20* | i | -7 | -6
CCc1cc(=O)oc2c(CNCc3ccccc3F)c(O)c(Cl)cc12 | i | i | -2 | i | 36* | i | 61* | 66*
CC(=O)Oc1cc(OC(C)=O)c2c(C)cc(=O)oc2c1 | i | i | 4 | i | 50* | i | 550* | 534*
Cc1cc(=O)oc2c3c4c(cc12)OCCN4CCC3 | i | i | 4 | i | 70* | i | 67* | 64*
CC(CC(=O)Nc1ccc2c(c1)c(=O)n(C)n2Cc1ccc(F)cc1)C(F)(F)F (stereo not given) | -273 | i | 2 | i | 16* | -353 | -8 | -11
COc1ccc2cc(C(=O)C3CCCN(Cc4ccccn4)C3)ccc2c1 (stereo not given) | -410 | i | -8 | -270 | 39* | i | -6 | 1
COc1ccc2[nH]c(C)c(C(=O)CN3CCc4cc(OC)c(OC)cc4C3)c2c1 | -100 | -53 | -15 | -19 | 17* | -118 | 9 | 8.4*
COC1=C[C@H](C(=O)NCc2ccccc2)[C@H](C)[C@@H](c2ccccc2)CC1=O | -2 | 0 | -6 | 2 | 0 | -2 | · | ·
O=C(NC1CCCC1)C1CSCCS(=O)(=O)N1Cc1ccc(F)cc1 (stereo not given) | -1 | -6 | 3 | -3 | 0 | -1 | · | ·
CN1c2ccc(-c3cccc(F)c3)cc2[C@H]2[C@H](CCN2S(=O)(=O)c2cccc(F)c2)[C@H]1CO | -8 | -18 | 2 | -6 | 1 | -9 | · | ·
COc1ccc(-c2c(C)oc3c(CN4CCOCC4)c(O)ccc3c2=O)cc1OC | -195 | i | 2 | -142 | 12 | -262 | · | ·

High-throughput results (PubChem BioAssay)
